Our source for the activation values is PubChem BioAssay AID1698 (The Scripps Research Institute Molecular Screening Center, 2009).

SMILES strings stand for the structures. The list shows a part of the results. Activity calls are given as the source filed them.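 Rule for the calls: active = activation above the solvent-only control wells' mean plus 3 SD (cut at about 11% in these data); inactive = the rest.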

The target of the experiment is Neuropeptide Y receptor type 2 (Homo sapiens) (UniProt P49146). Description: NPY-Y2 direct agonists without NPY, counter-screen for NPY-Y1 potentiator project, cell-based, fluorescence (AID 1698).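 Note: 0% = DMSO with isoproterenol and 100% = 40 nM NPY maximal response; agonism lowers cAMP so well fluorescence drops in active wells.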 Conditions: HEK293 Y2-CNGC, membrane potential fluorescence, agonist mode; at 3.6 µM; stronger effect = higher value.
Neuropeptide Y receptor type 2 (Homo sapiens), sequence (P49146 whole entry, looked up): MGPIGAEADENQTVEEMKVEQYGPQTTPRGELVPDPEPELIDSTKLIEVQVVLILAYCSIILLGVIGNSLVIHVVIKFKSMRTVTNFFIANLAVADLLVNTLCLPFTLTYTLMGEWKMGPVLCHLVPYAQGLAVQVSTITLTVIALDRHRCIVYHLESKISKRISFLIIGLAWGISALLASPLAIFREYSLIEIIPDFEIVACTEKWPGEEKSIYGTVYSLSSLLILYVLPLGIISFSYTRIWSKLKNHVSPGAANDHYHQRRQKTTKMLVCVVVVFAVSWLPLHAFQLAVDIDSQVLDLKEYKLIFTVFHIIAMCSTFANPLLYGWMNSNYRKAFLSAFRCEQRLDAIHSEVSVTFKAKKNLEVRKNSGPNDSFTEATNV

On to `CSC1=NP(=S)(SC)N(C)c2nc3n(c21)CCC3` (configuration not stated), for which the activation is 5.24% (inactive).

Take `Cc1nn(Cc2ccccc2Cl)c(Cl)c1C(=O)OC(C(=O)NC(N)=O)C(C)C` (configuration not stated): the activation is 31.5% (active).
